# From the supplement of paper PMC8728848
# Shown is part of a subset that was picked to be rich in the strongest signals.
# How the values were obtained:
# Test in all cases: glycan array binding signal (z-score within array); higher = stronger binding
# Conditions in all cases: glycan notation: IUPAC condensed, linker removed
# [1] = target: Fuc(a1-2)Gal(b1-3)GalNAc(a1-3)[Fuc(a1-2)]Gal(b1-4)GlcNAc
# Summary of the method: (§1)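 From the Consortium for Functional Glycomics database, 3228 arrays were curated, keeping only those whose protein sequence was available. Binding is given as a within-array Z-score averaged across arrays sharing a protein sequence and across linkers. Negative Z-scores can be read as non-binding.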
# [2] = target: Fuc(a1-2)Gal(b1-3)GlcNAc(b1-2)Man(a1-3)[Fuc(a1-2)Gal(b1-3)GlcNAc(b1-2)Man(a1-6)]Man(b1-4)GlcNAc(b1-4)GlcNAc
# Summary of the method: as §1
# [3] = target: Fuc(a1-2)Gal(b1-3)GlcNAc6S
# Summary of the method: as §1
# [4] = target: Fuc(a1-2)Gal(b1-3)[Fuc(a1-4)]GlcNAc
# Summary of the method: as §1
# [5] = target: Fuc(a1-2)Gal(b1-3)[Fuc(a1-4)]GlcNAc(b1-3)[Gal(b1-4)GlcNAc(b1-6)]Gal(b1-4)Glc
# Summary of the method: as §1
# [6] = target: Fuc(a1-2)[Gal(a1-4)]Gal(b1-4)GlcNAc
# Summary of the method: as §1
# [7] = target: Fuc(a1-2)[GalNAc(a1-3)]Gal(b1-3)GalNAc(a1-3)[Fuc(a1-2)]Gal(b1-4)GlcNAc
# Summary of the method: as §1
# [8] = target: Fuc(a1-3)[Gal(b1-4)]GlcNAc(b1-2)Man
# Summary of the method: as §1
# [9] = target: Fuc(a1-3)[Gal(b1-4)]GlcNAc(b1-6)GalNAc
# Summary of the method: as §1
# [10] = target: Gal(a1-4)Gal(b1-4)GlcNAc(b1-2)Man(a1-3)[Gal(a1-4)Gal(b1-4)GlcNAc(b1-2)Man(a1-6)]Man(b1-4)GlcNAc(b1-4)GlcNAc
# Summary of the method: as §1
# [11] = target: Gal(a1-4)Gal(b1-4)GlcNAc(b1-3)Gal(b1-4)Glc
# Summary of the method: as §1
# Gal(b1-3)Gal = target: Gal(b1-3)Gal
# Summary of the method: as §1
# Gal(b1-3)Gal(b1-4)GlcNAc = target: Gal(b1-3)Gal(b1-4)GlcNAc
# Summary of the method: as §1
# Gal(b1-3)GalNAc(b1-3)Gal = target: Gal(b1-3)GalNAc(b1-3)Gal
# Summary of the method: as §1
# Gal(b1-3)GlcNAc = target: Gal(b1-3)GlcNAc
# Summary of the method: as §1
# [12] = target: Gal(b1-3)[Neu5Ac(a2-6)]GlcNAc(b1-4)Gal(b1-4)Glc
# Summary of the method: as §1
# [13] = target: Gal(b1-4)GlcNAc(b1-2)[Gal(b1-4)GlcNAc(b1-4)]Man(a1-3)[Gal(b1-4)GlcNAc(b1-2)Man(a1-6)]Man(b1-4)GlcNAc(b1-4)GlcNAc
# Summary of the method: as §1
# [14] = target: Gal(b1-4)GlcNAc(b1-3)Gal(b1-4)GlcNAc(b1-2)Man(a1-3)[Gal(b1-4)GlcNAc(b1-3)Gal(b1-4)GlcNAc(b1-2)Man(a1-6)]Man(b1-4)GlcNAc(b1-4)[Fuc(a1-6)]GlcNAc
# Summary of the method: as §1
# [15] = target: Gal(b1-4)GlcNAc(b1-3)Gal(b1-4)GlcNAc(b1-3)Gal(b1-4)GlcNAc(b1-2)[Gal(b1-4)GlcNAc(b1-3)Gal(b1-4)GlcNAc(b1-3)Gal(b1-4)GlcNAc(b1-6)]Man(a1-6)[Gal(b1-4)GlcNAc(b1-3)Gal(b1-4)GlcNAc(b1-3)Gal(b1-4)GlcNAc(b1-2)Man(a1-3)]Man(b1-4)GlcNAc(b1-4)[Fuc(a1-6)]GlcNAc
# Summary of the method: as §1
# [16] = target: Gal(b1-4)GlcNAc(b1-3)Gal(b1-4)GlcNAc(b1-3)Gal(b1-4)GlcNAc(b1-3)Gal(b1-4)GlcNAc(b1-3)Gal(b1-4)GlcNAc(b1-2)[Gal(b1-4)GlcNAc(b1-3)Gal(b1-4)GlcNAc(b1-3)Gal(b1-4)GlcNAc(b1-3)Gal(b1-4)GlcNAc(b1-3)Gal(b1-4)GlcNAc(b1-6)]Man(a1-6)[Gal(b1-4)GlcNAc(b1-3)Gal(b1-4)GlcNAc(b1-3)Gal(b1-4)GlcNAc(b1-3)Gal(b1-4)GlcNAc(b1-3)Gal(b1-4)GlcNAc(b1-2)Man(a1-3)]Man(b1-4)GlcNAc(b1-4)[Fuc(a1-6)]GlcNAc
# Summary of the method: as §1
# [17] = target: Gal(b1-4)GlcNAc(b1-3)Gal(b1-4)GlcNAc(b1-3)[Gal(b1-4)GlcNAc(b1-3)Gal(b1-4)GlcNAc(b1-6)]GalNAc
# Summary of the method: as §1
# Gal3S(b1-3)GlcNAc = target: Gal3S(b1-3)GlcNAc
# Summary of the method: as §1
# [18] = target: Gal3S(b1-4)[Fuc(a1-3)]GlcNAc6S
# Summary of the method: as §1
# Gal3S6S(b1-4)GlcNAc6S = target: Gal3S6S(b1-4)GlcNAc6S
# Summary of the method: as §1
# Gal4S6S(b1-4)GlcNAc = target: Gal4S6S(b1-4)GlcNAc
# Summary of the method: as §1
# GalNAc(b1-3)GalNAc = target: GalNAc(b1-3)GalNAc
# Summary of the method: as §1
# GalNAc(b1-6)GalNAc = target: GalNAc(b1-6)GalNAc
# Summary of the method: as §1
# [19] = target: GalNAc3S(b1-4)[Fuc(a1-3)]GlcNAc
# Summary of the method: as §1
# Glc(b1-6)Glc = target: Glc(b1-6)Glc
# Summary of the method: as §1
# [20] = target: GlcNAc(a1-4)Gal(b1-4)GlcNAc(b1-3)Gal(b1-4)[Fuc(a1-3)]GlcNAc(b1-3)Gal(b1-4)[Fuc(a1-3)]GlcNAc
# Summary of the method: as §1
# [21] = target: GlcNAc(b1-2)Gal(b1-3)GalNAc
# Summary of the method: as §1
# GlcNAc(b1-3)Fuc = target: GlcNAc(b1-3)Fuc
# Summary of the method: as §1
# [22] = target: GlcNAc(b1-3)Gal(b1-4)GlcNAc(b1-2)Man(a1-3)[GlcNAc(b1-3)Gal(b1-4)GlcNAc(b1-2)Man(a1-6)]Man(b1-4)GlcNAc(b1-4)[Fuc(a1-6)]GlcNAc
# Summary of the method: as §1
# [23] = target: GlcNAc(b1-3)[GlcNAc(b1-6)]Gal(b1-4)GlcNAc
# Summary of the method: as §1
# [24] = target: GlcNAc(b1-4)GlcNAc(b1-4)GlcNAc(b1-4)GlcNAc(b1-4)GlcNAc
# Summary of the method: as §1
# [25] = target: Man(a1-2)Man(a1-3)[Man(a1-6)]Man(a1-6)[Man(a1-2)Man(a1-3)]Man(b1-4)GlcNAc(b1-4)GlcNAc
# Summary of the method: as §1
# [26] = target: Man(a1-3)[Man(a1-6)]Man(a1-6)[Man(a1-3)]Man(b1-4)GlcNAc(b1-4)GlcNAc
# Summary of the method: as §1
# [27] = target: Neu5Ac(a2-3)Gal(b1-3)GalNAc(b1-4)[Neu5Ac(a2-3)]Gal(b1-4)Glc
# Summary of the method: as §1
# [28] = target: Neu5Ac(a2-3)Gal(b1-3)GlcNAc(b1-2)Man
# Summary of the method: as §1
# [29] = target: Neu5Ac(a2-3)Gal(b1-3)GlcNAc(b1-3)Gal(b1-4)GlcNAc
# Summary of the method: as §1
# [30] = target: Neu5Ac(a2-3)Gal(b1-3)[GlcNAc(b1-6)]GalNAc
# Summary of the method: as §1
# [31] = target: Neu5Ac(a2-3)Gal(b1-3)]Neu5Ac(a2-3)Gal(b1-4)]GlcNAc
# Summary of the method: as §1
# [32] = target: Neu5Ac(a2-3)Gal(b1-4)GlcNAc(b1-2)Man(a1-3)[Neu5Ac(a2-3)Gal(b1-4)GlcNAc(b1-2)Man(a1-6)]Man(b1-4)GlcNAc(b1-4)[Fuc(a1-6)]GlcNAc
# Summary of the method: as §1
# [33] = target: Neu5Ac(a2-3)Gal(b1-4)GlcNAc(b1-3)Gal(b1-4)GlcNAc
# Summary of the method: as §1
# [34] = target: Neu5Ac(a2-3)Gal(b1-4)GlcNAc6S
# Summary of the method: as §1
# [35] = target: Neu5Ac(a2-3)Gal(b1-4)[Fuc(a1-3)]GlcNAc(b1-2)Man
# Summary of the method: as §1
# [36] = target: Neu5Ac(a2-6)Gal(b1-4)GlcNAc(b1-2)Man(a1-6)[Man(a1-3)]Man(b1-4)GlcNAc(b1-4)GlcNAc
# Summary of the method: as §1
# [37] = target: Neu5Ac(a2-6)Gal(b1-4)GlcNAc(b1-3)Gal(b1-4)GlcNAc(b1-3)Gal(b1-4)GlcNAc(b1-2)Man(a1-3)[Neu5Ac(a2-6)Gal(b1-4)GlcNAc(b1-3)Gal(b1-4)GlcNAc(b1-3)Gal(b1-4)GlcNAc(b1-2)Man(a1-6)]GalNAc
# Summary of the method: as §1
# [38] = target: Neu5Ac(a2-6)Gal(b1-4)GlcNAc(b1-3)Gal(b1-4)GlcNAc(b1-3)GalNAc
# Summary of the method: as §1
# [39] = target: Neu5Ac(a2-6)Gal(b1-4)GlcNAc(b1-3)Gal(b1-4)GlcNAc(b1-3)[Neu5Ac(a2-6)Gal(b1-4)GlcNAc(b1-3)Gal(b1-4)GlcNAc(b1-6)]GalNAc
# Summary of the method: as §1
# [40] = target: Neu5Ac(a2-6)Gal(b1-4)GlcNAc(b1-6)[Gal(b1-3)GlcNAc(b1-3)]Gal(b1-4)Glc
# Summary of the method: as §1
# [41] = target: Neu5Ac(a2-6)GalNAc(b1-4)GlcNAc6S
# Summary of the method: as §1
# [42] = target: Neu5Ac(a2-8)Neu5Gc(a2-3)Gal(b1-4)GlcNAc
# Summary of the method: as §1
# [43] = target: Neu5Gc(a2-3)Gal(b1-4)GlcNAc(b1-3)Gal(b1-4)GlcNAc(b1-2)Man(a1-3)[Neu5Gc(a2-3)Gal(b1-4)GlcNAc(b1-3)Gal(b1-4)GlcNAc(b1-2)Man(a1-6)]Man(b1-4)GlcNAc(b1-4)GlcNAc
# Summary of the method: as §1
binder,measurement,setting,value
SJCP1531 (Schistosoma japonicum) (protein) MFKVRIINLVNISTVLLLINLLQTKSQVNVEQLVTVLEVNIKAQLKNKTTEVLVEWNPLYQDNSMPEYRKLLDETCKLFLPFVNEKVPPSTYGGECTNANFSEAPQDGSYSRVNAELRLIYKYSDNPQIQTDRLQDDLNDREEFITSESSFVAYNPKFTVKIEKLFIPISESQTTPPPTTAKNDASKKDDDDNGGEDSKAPIDTFAMTASGNKGKKDDDDNGGEDSKAPIDTFAMTASGSKDERSTWTIIGIITLVVLIFVVIGGGITVFVKRC,glycan array binding signal (z-score),[1],-0.571
same,glycan array binding signal (z-score),[2],-0.207
same,glycan array binding signal (z-score),[3],-0.955
same,glycan array binding signal (z-score),[4],0.144
same,glycan array binding signal (z-score),[5],0.498
same,glycan array binding signal (z-score),[6],0.12
same,glycan array binding signal (z-score),[7],-0.433
same,glycan array binding signal (z-score),[8],0.026
same,glycan array binding signal (z-score),[9],1.34
same,glycan array binding signal (z-score),[10],2.24
same,glycan array binding signal (z-score),[11],1.03
same,glycan array binding signal (z-score),Gal(b1-3)Gal,3.29
same,glycan array binding signal (z-score),Gal(b1-3)Gal(b1-4)GlcNAc,0.064
same,glycan array binding signal (z-score),Gal(b1-3)GalNAc(b1-3)Gal,-0.062
same,glycan array binding signal (z-score),Gal(b1-3)GlcNAc,0.101
same,glycan array binding signal (z-score),[12],-1.38
same,glycan array binding signal (z-score),[13],0.725
same,glycan array binding signal (z-score),[14],2.21
same,glycan array binding signal (z-score),[15],2.79
same,glycan array binding signal (z-score),[16],2.63
same,glycan array binding signal (z-score),[17],2.8
same,glycan array binding signal (z-score),Gal3S(b1-3)GlcNAc,0.215
same,glycan array binding signal (z-score),[18],1.28
same,glycan array binding signal (z-score),Gal3S6S(b1-4)GlcNAc6S,3.17
same,glycan array binding signal (z-score),Gal4S6S(b1-4)GlcNAc,-0.722
same,glycan array binding signal (z-score),GalNAc(b1-3)GalNAc,0.218
same,glycan array binding signal (z-score),GalNAc(b1-6)GalNAc,2.81
same,glycan array binding signal (z-score),[19],-1.15
same,glycan array binding signal (z-score),Glc(b1-6)Glc,-0.797
same,glycan array binding signal (z-score),[20],2.8
same,glycan array binding signal (z-score),[21],-1.08
same,glycan array binding signal (z-score),GlcNAc(b1-3)Fuc,-0.112
same,glycan array binding signal (z-score),[22],-0.143
same,glycan array binding signal (z-score),[23],0.523
same,glycan array binding signal (z-score),[24],-0.099
same,glycan array binding signal (z-score),[25],-1.4
same,glycan array binding signal (z-score),[26],-0.243
same,glycan array binding signal (z-score),[27],-1.32
same,glycan array binding signal (z-score),[28],-0.604
same,glycan array binding signal (z-score),[29],-0.438
same,glycan array binding signal (z-score),[30],0.205
same,glycan array binding signal (z-score),[31],-0.188
same,glycan array binding signal (z-score),[32],-1.15
same,glycan array binding signal (z-score),[33],2.53
same,glycan array binding signal (z-score),[34],0.004
same,glycan array binding signal (z-score),[35],-0.84
same,glycan array binding signal (z-score),[36],-1.2
same,glycan array binding signal (z-score),[37],3.3
same,glycan array binding signal (z-score),[38],2.87
same,glycan array binding signal (z-score),[39],3
same,glycan array binding signal (z-score),[40],0.485
same,glycan array binding signal (z-score),[41],0.413
same,glycan array binding signal (z-score),[42],-1.65
same,glycan array binding signal (z-score),[43],0.86
